± gives the standard deviation.
These compounds were tested on OVCAR-3-derived ovarian cancer stem-like cells (spheroids) (assay: cell growth relative to untreated control; higher = more growth (less inhibition)). Details: 2.29 µM; 96 h.
Method in brief: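 OVCAR-3 spheroid-derived stem-like cells were trypsin-dissociated, seeded at 50,000 cells/mL in stem cell medium in ultra-low attachment 96-well plates and preincubated 24 h. Compounds were then added at 2.29 uM for 96 h at 37°C, 5% CO2, in 4 replicate wells. Viability was read as TOX8 resazurin fluorescence (ex 560/em 590 nm) after 4 h. Percent growth was calculated relative to untreated wells after blank subtraction and Grubbs outlier removal.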

Structure (SMILES) | cell growth [%]
O=C1NC(c2cccc3ccccc23)Nc2ccccc21 (centres undefined) | 34.9 ± 6.6
CCCC(=O)OCC1OC(n2ccc(N)nc2=O)C(OC(=O)CCC)C1OC(=O)CCC (centres undefined) | 31.7 ± 19
Nc1nc(Cl)nc2c1ncn2[C@H]1C[C@H](O)[C@@H](CO)O1 | 82.7 ± 17
CC1(c2cccc3ccccc23)OC(=O)c2ccccc21 (centres undefined) | 116 ± 29
Cc1ccc(/C=C2\CNC/C(=C\c3ccc(C)cc3)C2=O)cc1 | 44.5 ± 10
CC(=O)c1sc2c(c1OC(=O)c1ccc(Cl)cc1Cl)c(=O)n(-c1ccccc1)c(=S)n2-c1ccccc1 | 94.1 ± 24
COc1ccc2c(O)c3[n+](cc2c1OC)CCc1cc2c(cc1-3)OCO2 | 103 ± 14
CC(C)c1ccc2nc3ccc(C(=O)NCCN(C)C)cn3c(=O)c2c1 | 79.4 ± 21
COC(=O)NC1C(C)OC(OC2C/C=C(/C)C3C=CC4C(OC5CC(OC6CC(O)C(OC7CC(O)C(OC)C(C)O7)C(C)O6)C(O)C(C)O5)C(C)CC(C)C4C3(C)/C(O)=C3\C(=O)OC4(CC(C)C(CO)=CC4/C=C\2C)C3=O)CC1(C)[N+](=O)[O-] (centres undefined) | 105 ± 34
CC12CC(Br)(Br)C(=O)C3C1CCCC32 | 159 ± 19
Oc1ccc(/C=N/NC(=S)Nc2cccnc2)nc1 | 145 ± 23
Cc1cc(O)c(/C=N/C(N)=S)c(=O)o1 | 92.5 ± 14
COC(=O)C1c2cc3c(c(O)c2C(OC2OC(C)C(OC)C(C)(OC)C2OC)CC1(C)O)C(=O)c1c(O)cc2c(c1C3=O)OC1OC2(C)C(O)C(N(C)C)C1O (centres undefined) | 51.8 ± 47
Cc1ccc([N+](=O)[O-])cc1NC(=O)c1cccc([N+](=O)[O-])c1O | 146 ± 41
N#CC(=S)Nc1ccc(F)cc1 | 104 ± 19
CC(C)c1cccc(O)c(=O)c1 | 91.8 ± 19
COc1ccc2[nH]c3c(C)c4ccncc4c(C)c3c2c1 | 65.8 ± 11
CO[C@H](C(=O)[C@@H](O)[C@@H](C)O)[C@@H]1Cc2cc3cc(O[C@H]4C[C@@H](O[C@H]5C[C@@H](O)[C@H](O)[C@@H](C)O5)[C@H](O)[C@@H](C)O4)c(C)c(O)c3c(O)c2C(=O)[C@H]1O[C@H]1C[C@@H](O[C@H]2C[C@@H](O[C@H]3C[C@](C)(O)[C@H](O)[C@@H](C)O3)[C@@H](O)[C@@H](C)O2)[C@H](O)[C@@H](C)O1 | 10.8 ± 3.6
CN(Cc1cnc2nc(N)nc(N)c2n1)c1ccc(C(=O)NC(CCC(=O)O)C(=O)O)c2ccccc12 (centres undefined) | 84.7 ± 30
CCCCCCCCCCCCCCCCCCOCC(COP(=O)([O-])OCC[N+](C)(C)C)OC (centres undefined) | 93 ± 25

Structure (SMILES) | cell growth [%]
Nc1nc(N)c(N=Nc2ccccc2)c(=O)[nH]1 | 84.4 ± 21
COC1C(O)=C2C(=O)OC(C)(O)/C=C/C=C\C=C/C=C/C(c3ccccc3)NC(=O)/C=C/C=C/C=C/C=C/C2(C)C1O (centres undefined) | 71.7 ± 31
CCC(C#N)(c1ccccc1)N(CCc1ccccc1)C(=O)c1ccccc1 (centres undefined) | 129 ± 28
CCCCCCCCCCCCC(O)C(=O)O (centres undefined) | 115 ± 19
C=C1C(=O)C2=CC1CCC(=O)C1(C)CCC(OC(C)=O)C(C)(C)C1CC2O (centres undefined) | 30.4 ± 11
O=C(c1ccccc1)C(c1ccccc1)C1(O)C(=O)Nc2c(Cl)cc(Cl)cc21 (centres undefined) | 114 ± 29
O=[N+]([O-])c1ccc(N=Nc2c(O)[nH]c3ccccc23)c([N+](=O)[O-])c1 | 132 ± 29
CCOC(=O)CCc1c(C)c2c(O)cc(O)cc2oc1=O | 100 ± 21
COc1ccc2cc3[n+](cc2c1OC)CCc1cc2c(cc1-3)OCO2 | 57.3 ± 7.4
S=c1nc[nH]c2nc[nH]c12 | 95.2 ± 8.4
CC[C@@]1(O)C(=O)OCc2c1cc1n(c2=O)Cc2cc3c(N)cccc3nc2-1 | 46.5 ± 11
CCN1/C(=C\C(C)=C\c2sc3ccccc3[n+]2CC)Sc2ccccc21 | 31.4 ± 6.9
N#CCCN(CCC#N)c1ccc(/C=C2/N=C(c3cc([N+](=O)[O-])ccc3Cl)OC2=O)cc1 | 114 ± 40
COC1OC(COCc2ccc(Cl)cc2)C(OCc2ccc(Cl)cc2)C1O (centres undefined) | 110 ± 26
COc1cc(NC(C)CCCN)c2ncccc2c1 (centres undefined) | 56.5 ± 7
O=[N+]([O-])c1cccc2nc3ccccc3c(NCCCNc3c4ccccc4nc4cccc([N+](=O)[O-])c34)c12 | 10.8 ± 2.9
O=C1/C(=C\c2ccc(Cl)c(Cl)c2)CN(C(=O)CCN2CCOCC2)C/C1=C\c1ccc(Cl)c(Cl)c1 | 63.5 ± 9.5
N#CC1(C#N)C2C=CC(c3coc4cccc2c34)C1(C#N)C#N (centres undefined) | 20.9 ± 5.5
COc1cc(/C=C(\C)c2ccc3c(c2)OCO3)cc(OC)c1OC | 162 ± 21

Reference: the supplement of paper PMC3484114
